These results are taken from PubChem BioAssay.

Experiment [1] has as its system Wnt5a (protein binding on small-molecule microarray). Briefly: Wnt5a binders on small-molecule microarray, primary screen, biophysical, 635/667 nm fluorescence (AID 1142).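 Further: fluorescence read at 667 nm with signal to noise per printed feature.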 The settings on record: 635 nm fluorescence, higher = more signal.
Experiment [2] in a line: cell viability in Huh7 cells, primary screen, cytotoxicity control for HCV replication inhibitor project, CellTiter-Glo luminescence, basal, 48 h (AID 1143).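 Further: Huh7 hepatoma cells carrying a hepatitis C replication reporter with no stimulus; test concentration not given here.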 The settings on record: Huh7 HCV replicon, higher = more signal, called active from +8 up or from −8 down.
Experiment [3] can be described thus: P. aeruginosa biofilm formation inhibitors, primary screen, PAO1 strain, BacTiter-Glo luminescence, LB-PBS (AID 1144). The settings on record: 12 h, higher = more signal.
A short description of experiment [4]: CREB reporter modulators without forskolin, primary screen, cell-based, PC12, CRE-LacZ reporter, unstimulated (AID 1145). The note with it: no forskolin, luminescence, 4.5 h, higher = more signal, called active from +8 up or from −8 down.
The nature of experiment [5]: CREB reporter modulators under forskolin, primary screen, cell-based, PC12, CRE-LacZ reporter, forskolin-stimulated (AID 1146).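 Further: PC12 cells with 6xCRE LacZ reporter stimulated by forskolin 10 µM; beta-galactosidase reporter signal reflecting CREB driven transcription.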 The settings on record: luminescence, 4.5 h, higher = more signal, called active from +8 up or from −8 down.
Experiment [6] deals with Streptavidin (Streptomyces avidinii) (UniProt P22629). Briefly: streptavidin binders on small-molecule microarray, primary screen, artefact control for SMM compound annotation, biophysical, 635/667 nm fluorescence (AID 1147).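 Further: signal reflects streptavidin binding to arrayed compounds as a control protein.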 The note with it: streptavidin binding, higher = more signal.
Experiment [7] in a line: small-molecule binders of probe aInhba, primary screen, biochemical, small-molecule microarray, 635/667 nm fluorescence (AID 1148).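 Further: score merges 667nm spot fluorescence with signal-to-noise for antibody binding to printed compounds.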 The note with it: higher = more signal.
Experiment [8] addresses Torsin-1A (Homo sapiens) (UniProt O14656). Briefly: torsin A binders from cell lysate, primary screen, small-molecule microarray, wild-type, 635/667 nm (AID 1149). The note with it: COS7 hTOR1A-WT lysate, 635 nm fluorescence, higher = more signal.
Experiment [9] shares this target. Briefly: small-molecule binders of mutant TOR1A in lysate, primary screen, cell lysate, small-molecule microarray, COS7 lysate, 635/667 nm fluorescence (AID 1150).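 Further: score pools 667 nm emission and signal to noise measuring lysate protein binding.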 The settings on record: COS7 hTOR1A mutant lysate, 635 nm fluorescence, higher = more signal.
Experiment [10] relates to Sonic hedgehog protein (Shh). Briefly: small-molecule binders of Shh protein, primary screen, biochemical, small-molecule microarray, 635/667 nm fluorescence (AID 1151).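 Further: Shh protein binding to compounds spotted on small-molecule microarray slides; score combines spot fluorescence intensity with signal-to-noise across triplicate slides.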 The note with it: small-molecule microarray binding, 635 nm fluorescence; higher = more signal.

Calls of active or inactive are those of the source. Unless noted, how the calls were made is not given here.

Torsin-1A (Homo sapiens), sequence (O14656 whole entry, looked up): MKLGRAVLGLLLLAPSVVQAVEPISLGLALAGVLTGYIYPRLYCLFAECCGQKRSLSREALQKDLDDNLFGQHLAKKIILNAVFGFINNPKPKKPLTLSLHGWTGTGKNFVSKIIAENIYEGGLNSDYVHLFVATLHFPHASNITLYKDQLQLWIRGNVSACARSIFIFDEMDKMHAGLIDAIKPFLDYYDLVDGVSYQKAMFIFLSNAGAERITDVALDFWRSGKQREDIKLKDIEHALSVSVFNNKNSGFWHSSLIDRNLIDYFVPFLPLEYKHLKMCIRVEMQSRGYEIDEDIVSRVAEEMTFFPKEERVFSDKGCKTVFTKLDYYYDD
Streptavidin (Streptomyces avidinii), sequence (P22629 whole entry, looked up): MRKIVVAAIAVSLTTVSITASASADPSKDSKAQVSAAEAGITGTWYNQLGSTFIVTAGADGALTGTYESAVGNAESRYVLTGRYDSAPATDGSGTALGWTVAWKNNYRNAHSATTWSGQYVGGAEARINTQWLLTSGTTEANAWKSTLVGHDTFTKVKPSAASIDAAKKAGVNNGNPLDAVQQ

Turning to `COc1cc(C(O)C2C=CC3C(=O)NC(=O)C3N2Nc2ccccn2)cc(OC)c1OC` (stereo not given), the composite z-score in [1] is 0.147; in experiment [6] it was 0.0266; in experiment [7] it was 0.0448; in the experiment with Torsin-1A (Homo sapiens) [8] it was 0.366; with Torsin-1A (Homo sapiens) [9], 0.291; in experiment [10] it was 0.371. The z-score is 0.969 (inactive) in [2], 0.0747 (inactive) in experiment [3], 0.0467 (inactive) in experiment [4] and 0.329 (inactive) in [5].

With `CC(C)C(O)C1C=CC2C(=O)N(c3ccccc3)C(=O)C2N1Nc1ccc([N+](=O)[O-])cc1` (stereo not given), the composite z-score in [1] is 0.774; in [6], 0.122; in [7], 0.726; with Torsin-1A (Homo sapiens) [8] it was 0.0373; with Torsin-1A (Homo sapiens) [9] it was 0.142; in experiment [10] it was -0.688. Also, the z-score in experiment [2] was -0.208 (inactive); in experiment [3], 0.21 (inactive); in [4], -0.368 (inactive); in [5] it was -0.343 (inactive).

With `COCCOC(=O)N1C(=O)[C@@]2(c3cc(C#CCNC(N)=O)ccc31)[C@H](C(=O)Nc1nc3ccccc3s1)[C@H]1C(=O)O[C@H](c3ccccc3)[C@H](c3ccccc3)N1[C@@H]2c1ccc(OCCO)cc1`, the composite z-score in experiment [1] is 0.341; in [6] it was 0.664; in experiment [7], 0.261; in the experiment with Torsin-1A (Homo sapiens) [8], -0.0017; with Torsin-1A (Homo sapiens) [9], 0.452; in experiment [10], 0.969. Besides, the z-score in experiment [2] was 0.759 (inactive); in experiment [3], -0.609 (inactive); in experiment [4], -0.874 (inactive); in experiment [5] it was -0.274 (inactive).

With `O=C1O[C@@H](c2ccccc2)[C@@H](c2ccccc2)N2[C@@H](c3ccccc3OCCO)[C@]3(C(=O)Nc4ccccc43)[C@@H](C(=O)Nc3nc4ccccc4s3)[C@H]12`, the composite z-score is 0.371 in experiment [1]; 1.9 in experiment [6]; 0.286 in [7]; 0.469 with Torsin-1A (Homo sapiens) [8]; 0.972 with Torsin-1A (Homo sapiens) [9]; 2.03 in experiment [10]. For the same compound, the z-score in experiment [2] is -5.91 (inactive); in [3], -0.311 (inactive); in experiment [4], 0.568 (inactive); in experiment [5], 3.07 (inactive).

Take `C=CCNC(=O)[C@@H]1[C@H]2C(=O)O[C@H](c3ccccc3)[C@H](c3ccccc3)N2[C@H](c2ccc(O)cc2)[C@@]12C(=O)N(C(=O)OCCOC)c1ccc(C#CCNC(N)=O)cc12`: the composite z-score in experiment [1] is 0.468; in experiment [6], 0.61; in experiment [7], -0.131; with Torsin-1A (Homo sapiens) [8] it was 0.699; with Torsin-1A (Homo sapiens) [9], 0.594; in experiment [10], 1.45. Besides, the z-score in experiment [2] was -2.23 (inactive); in experiment [3], -0.298 (inactive); in [4] it was 0.35 (inactive); in experiment [5], 0.273 (inactive).

As for `C=CCOC(=O)[C@H]1[C@@H]2C(=O)O[C@@H](c3ccccc3)[C@@H](c3ccccc3)N2[C@@H](c2ccc(OCCOC(=O)[C@H]3C[C@H]4C(=O)N[C@@H](CCCC[N+](C)(C)C)C(=O)N4[C@H]3c3ccc(O)cc3)cc2)[C@]12C(=O)Nc1ccc(I)cc12`, the composite z-score in [1] is 0.232; in experiment [6], 0.134; in experiment [7], 0.0759; in the experiment with Torsin-1A (Homo sapiens) [8] it was 1.39; with Torsin-1A (Homo sapiens) [9] it was -0.243; in experiment [10], 2.22. Also, the z-score in experiment [2] was -0.326 (inactive); in experiment [3], -0.615 (inactive); in [4], 0.415 (inactive); in experiment [5] it was -0.226 (inactive).

On to `CO[C@H]1O[C@H](CO)[C@@H](OC(=O)Nc2cccc(F)c2)[C@H](OC(=O)Nc2ccccc2)[C@@H]1OC(=O)Nc1ccccc1`, for which the composite z-score in [1] came out at 0.343; in [6], 0.255; in experiment [7] it was 0.289; with Torsin-1A (Homo sapiens) [8], 0.434; in the experiment with Torsin-1A (Homo sapiens) [9] it was 0.505; in [10], 1.17. The z-score is -5.79 (inactive) in experiment [2], -0.125 (inactive) in [3], -0.459 (inactive) in experiment [4] and -0.74 (inactive) in experiment [5].

For `COc1cc2c(cc1OC)CN(C(=O)[C@H]1[C@@H]3C(=O)O[C@@H](c4ccccc4)[C@@H](c4ccccc4)N3[C@@H](c3ccc(O)cc3)[C@]13C(=O)Nc1ccccc13)CC2`, the composite z-score is 0.0185 in experiment [1]; -0.805 in [6]; 0.417 in experiment [7]; 0.191 in the experiment with Torsin-1A (Homo sapiens) [8]; 1.36 with Torsin-1A (Homo sapiens) [9]; 0.931 in [10]. In addition, the z-score in experiment [2] was -1.57 (inactive); in experiment [3], -0.219 (inactive); in experiment [4], 0.358 (inactive); in [5] it was 0.282 (inactive).

In the case of `C[N+](C)(C)CCCCCCNC(=O)[C@@H]1C[C@@H]2C(=O)N[C@@H](Cc3ccccc3)C(=O)N2[C@@H]1c1cccc(OCCO)c1`, the composite z-score in [1] was 0.122; in [6], 0.0123; in experiment [7], -0.0918; in the experiment with Torsin-1A (Homo sapiens) [8], 0.787; with Torsin-1A (Homo sapiens) [9], 1.51; in experiment [10] it was 1.92. The z-score in experiment [2] was -0.428 (inactive); in experiment [3] it was -0.573 (inactive); in experiment [4], -1.22 (inactive); in experiment [5] it was -1.04 (inactive).

As to `CN1C(=O)C2C=CC(C(O)c3ccco3)N(Nc3ccccc3)C2C1=O` (stereo not given), the composite z-score in experiment [1] is 0.148; in experiment [6], 0.437; in [7] it was -0.0131; with Torsin-1A (Homo sapiens) [8], 0.336; with Torsin-1A (Homo sapiens) [9] it was -0.59; in experiment [10], 0.59. Also, the z-score in experiment [2] was 1.11 (inactive); in experiment [3] it was -0.197 (inactive); in [4], -0.133 (inactive); in [5] it was 0.0834 (inactive).

Take `COC(=O)[C@@]1(Cc2ccc(OC)cc2)[C@H]2c3cc(C(=O)N4CCCC4)n(CCN4CNCC4=O)c3C[C@H]2CN1C(=O)c1ccccc1`: the composite z-score in experiment [1] is 2.12; in experiment [6] it was -0.002; in [7], 1.59; in the experiment with Torsin-1A (Homo sapiens) [8] it was 0.294; in the experiment with Torsin-1A (Homo sapiens) [9], 0.0178; in [10] it was -1.14. Besides, the z-score in [2] is -0.508 (inactive); in experiment [3], -0.12 (inactive); in [4], 0.201 (inactive); in experiment [5], -0.0971 (inactive).

On to `CC(C)N1C(=O)c2ccccc2[C@](C)(C(=O)NCCN2CCOCC2)[C@@H]1c1ccc(CO)cc1`, for which the composite z-score was -0.568 in [1]; -0.854 in experiment [6]; -0.0719 in experiment [7]; 0.0436 with Torsin-1A (Homo sapiens) [8]; 0.212 with Torsin-1A (Homo sapiens) [9]; -0.776 in [10]. In addition, the z-score in experiment [2] is 0.0068 (inactive); in experiment [3] it was 0.358 (inactive); in [4], 0.585 (inactive); in [5], -0.875 (inactive).

Regarding `O=C1C[C@@](C(=O)NCC(F)(F)F)(c2ccc([N+](=O)[O-])cc2)[C@@H](c2ccc(CO)cc2I)N1C1CCCCC1`, the composite z-score in experiment [1] was 0.318; in [6], 0.514; in experiment [7], -0.0421; with Torsin-1A (Homo sapiens) [8] it was 0.281; with Torsin-1A (Homo sapiens) [9] it was 0.35; in [10], 0.491. For the same compound, the z-score was -4.26 (inactive) in experiment [2], -0.148 (inactive) in [3], 0.558 (inactive) in [4] and -0.503 (inactive) in [5].

`CC(C)N1C(=O)[C@@]2(Cc3ccccc31)c1ccccc1C(=O)N(Cc1ccccc1Cl)[C@H]2c1ccc(CO)cc1`: the composite z-score was -0.515 in [1]; -0.136 in experiment [6]; -0.29 in experiment [7]; -1.47 with Torsin-1A (Homo sapiens) [8]; -0.848 with Torsin-1A (Homo sapiens) [9]; -1.25 in experiment [10]. Further, the z-score in [2] was -2.27 (inactive); in experiment [3] it was -1.68 (inactive); in experiment [4], 0.389 (inactive); in experiment [5] it was -0.389 (inactive).
